ABCB6 inh MLPCN: ABCB6 transporter inhibitors, primary screen, K562-ABCB6 cells, flow cytometry, MLPCN library; actives 0.19% (n = 360,000); fluorescence ratio to DMSO, % at 10 µM; ATP-binding cassette sub-family B member 6 (Homo sapiens), Q9NP58; K562-ABCB6 porphyrin accumulation, 1 h; active compounds read low; AID 602162, 2011;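 active means fluorescence ratio to DMSO below 75%, the collection mean minus 3 SD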;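 further: signal is porphyrin accumulated inside mitochondria; lower ratio means ABCB6 inhibition with less porphyrin fluorescence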
hiPSC survival: enhancers of single-cell hiPSC survival, primary screen, ATPlite luminescence; actives 0.044% (n = 360,000); survival enhancement, % at 20 µM; 100% = ROCK inhibitor wells, 0% = DMSO; AID 602274, 2012; in the data active means survival enhancement above about 18%;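 further: cells exposed to compounds for 16 hours before the ATP read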
TMEM16A act: TMEM16A chloride channel activators or potentiators, primary screen, cell-based, HTS. HEK293 TMEM16A/YFP-H148Q/I152L, iodide quench fluorescence; active compounds read low. B-score at 10 µM. AID 623877, 2012. Anoctamin-1 (Mus musculus), Q8BHY3. actives 0.3% (n = 340,000);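 active means fluorescence-ratio B-score plate-corrected deviation score at least 3 library SD below zero, with starting fluorescence score within 5 deviations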;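 further: channel opened by trigger with iodide after compound preincubation; score built on the fluorescence ratio of max minus min over baseline; more negative score means more quench and so TMEM16A activation or potentiation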
Target sequence (Q8BHY3 whole entry, looked up): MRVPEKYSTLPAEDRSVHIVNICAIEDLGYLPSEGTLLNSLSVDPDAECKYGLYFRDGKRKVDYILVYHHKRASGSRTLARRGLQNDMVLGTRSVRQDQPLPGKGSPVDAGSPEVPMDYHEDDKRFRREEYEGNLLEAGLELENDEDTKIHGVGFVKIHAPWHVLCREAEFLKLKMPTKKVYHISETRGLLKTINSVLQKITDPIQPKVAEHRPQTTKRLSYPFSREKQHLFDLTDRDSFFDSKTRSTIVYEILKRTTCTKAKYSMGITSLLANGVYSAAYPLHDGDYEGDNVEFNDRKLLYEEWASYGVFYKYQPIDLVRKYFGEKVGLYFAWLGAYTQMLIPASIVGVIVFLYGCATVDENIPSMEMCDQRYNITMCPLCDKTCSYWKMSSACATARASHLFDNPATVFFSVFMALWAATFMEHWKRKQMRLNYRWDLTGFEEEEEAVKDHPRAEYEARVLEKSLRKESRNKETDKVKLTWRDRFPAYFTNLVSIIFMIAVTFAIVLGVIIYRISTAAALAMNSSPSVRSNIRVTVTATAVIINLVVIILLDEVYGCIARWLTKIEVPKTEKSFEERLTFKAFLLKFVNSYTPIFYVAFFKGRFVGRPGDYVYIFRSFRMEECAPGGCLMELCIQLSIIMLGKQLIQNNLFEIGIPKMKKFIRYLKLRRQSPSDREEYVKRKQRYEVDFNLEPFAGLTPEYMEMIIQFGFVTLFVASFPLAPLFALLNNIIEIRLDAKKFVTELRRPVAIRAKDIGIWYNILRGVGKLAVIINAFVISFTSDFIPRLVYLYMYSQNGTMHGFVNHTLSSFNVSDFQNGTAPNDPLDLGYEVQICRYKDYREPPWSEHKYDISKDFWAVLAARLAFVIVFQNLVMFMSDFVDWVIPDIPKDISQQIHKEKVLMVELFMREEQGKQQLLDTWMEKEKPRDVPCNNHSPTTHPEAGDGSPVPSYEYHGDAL
TMEM16A inh: TMEM16A chloride channel inhibitors, primary screen, cell-based, HTS; AID 588511, 2011; HEK293 TMEM16A/YFP iodide influx fluorescence, ionomycin; normalized B-score (activity score, 25-100; higher = stronger inhibition) at 10 µM; actives 1.2% (n = 310,000); Anoctamin-1 (Mus musculus), Q8BHY3;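 active means ratio plate-corrected score three or more library SD toward inhibition, starting fluorescence score within five deviations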;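 further: score derived from kinetic fluorescence span divided by baseline fluorescence per well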
DAGLB inhibitor: DAGLB lipase inhibitors, primary screen, biochemical, fluorescence, HTS; Diacylglycerol lipase-beta (Homo sapiens), Q8NCG7; HEK293T DAGLB membrane lysate, EnzChek fluorogenic substrate; inhibition, % at 5.17 µM; actives 0.059% (n = 340,000); AID 504411, 2011; in the data active means inhibition above about 34%
Numbers stand for hits; 0 = inactive; - = no result shown. Rows were chosen to be rich in hits. Some 1.5% of all compounds tested hit in one or more screens of this group.

SMILES	ABCB6 inh MLPCN	hiPSC survival	TMEM16A act	TMEM16A inh	DAGLB inhibitor
Cc1cccc(N2CCN(CC(=O)Nc3ccc(S(=O)(=O)N4CCOCC4)cc3)CC2)c1C	0	0	0	25	0
Cn1nc([N+](=O)[O-])c(C(C#N)c2ccccn2)c(Cl)c1=O (stereo unspecified)	0	0	0	0	0
CC(NCc1ccc(S(N)(=O)=O)cc1)C(=O)Nc1ccc([N+](=O)[O-])cc1Cl (stereo unspecified)	0	0	-24	0	0
C=C(C)Cn1c2ccc(NC(=O)NCCc3cccs3)cc2c(=O)n1C	0	0	-	-	-
O=C(NCCOc1nc(N2CCOCC2)nc(N2CCOCC2)n1)Nc1ccc(Cl)cc1	0	0	-14.6	0	0
O=C(N/N=C/c1nn(-c2ccccc2)cc1-c1ccc(Cl)cc1)c1ccncc1	-	-	-	25	-
Cc1cc(C(=O)OCC(=O)NC2(C#N)CCCCC2)c(C)o1	0	0	0	-	0
C=CC[C@@H](CC(=O)N[C@H](CO)Cc1ccccc1)C(=O)NC[C@@H](OC(=O)[C@@H](CC=C)Cc1ccc(F)cc1)c1ccccc1	0	0	0	-	0
CCN(CC)S(=O)(=O)c1ccc(C)c(NC(=O)CNc2cccc(S(=O)(=O)N3CCCC3)c2)c1	0	0	0	0	0
Cc1ccc(OCC(=O)N2N=C(C(F)(F)F)CC2(O)C(C)(C)C)cc1C (stereo unspecified)	0	0	0	100	0
O=C(Nc1ccc(-c2nc3ccccc3o2)cc1)c1ccc(N2CCOCC2)c([N+](=O)[O-])c1	0	0	0	25	0
COC(=O)C(Cc1ccc(OC(=O)c2ccc(C(F)(F)F)cc2)cc1)N1Cc2ccccc2C1=O (stereo unspecified)	0	0	0	100	0
N#C/C(=C(/O)CCl)c1nc2c(s1)CCc1ccccc1-2	0	0	0	25	0
N#CC(c1ccccc1)c1ccc(C(=O)c2ccc(F)cc2)cc1 (stereo unspecified)	0	0	0	0	0
NNC(=O)c1cccn(Cc2ccc(Cl)cc2Cl)c1=O	0	0	-7.2	0	0
Cn1c(N2CCN(c3ccccn3)CC2)nc2c1c(=O)n(Cc1ccc(Cl)cc1)c(=O)n2C	0	0	0	100	0
CCN(CC)CCNC(=O)CS(=O)Cc1nc(-c2ccc(Cl)cc2)oc1C (stereo unspecified)	0	0	0	0	0
CCC(C)(C)c1ccc(OCCCC[n+]2cccc(C)c2C)c(C(C)(C)CC)c1	0	0	0	100	0
CN(C)S(=O)(=O)c1cccc(-c2nnc(SCc3ccc4c(c3)OCCO4)o2)c1	0	0	-17	0	0
C=CCN(c1ccccc1Cl)S(=O)(=O)c1cccc(C(=O)OCC(=O)N(C)C2CCS(=O)(=O)C2)c1 (stereo unspecified)	69	0	0	0	0
CCOC(=O)c1c(C)[nH]c(C(=O)N/N=C/c2ccc(Br)cc2)c1C	74	0	0	0	0
Cc1ccc(C(C(=O)NC2CCCCC2)N(Cc2cccnc2)C(=O)c2csnn2)cc1 (stereo unspecified)	0	0	0	0	0
COc1cccc(NC(=O)Nc2nnc([C@@H]3C[C@H](O)[C@@H](CO)O3)s2)c1	0	0	-	-	-
COCCN=c1scc(-c2ccco2)n1/N=C/c1ccc(O)c(O)c1O	0	0	0	0	0
CC1CCCCN1C(=O)c1cc(S(=O)(=O)N2CCOCC2)ccc1Cl (stereo unspecified)	0	0	0	-	0
SMILES	ABCB6 inh MLPCN	hiPSC survival	TMEM16A act	TMEM16A inh	DAGLB inhibitor
CCc1cccc(N(C(=O)c2csnn2)C(C(=O)NC2CCCCC2)c2cccnc2)c1 (stereo unspecified)	0	0	0	0	0
O=C(c1cc(COc2ccc(F)cc2Cl)on1)N1CCC(c2ccncc2)CC1	0	0	0	25	0
CCOc1ccc2ccccc2c1C1NC(=O)N(C)C(C)=C1C(=O)OCCOC (stereo unspecified)	0	0	0	0	0
COc1ccc(N2CCN(C(=O)c3cc4c(s3)CCCCC4)CC2)cc1	0	0	0	-	0
CC(C)(C)N(Cc1ccccc1)C(=O)COC(=O)C1CCN(c2ccc(C(F)(F)F)cn2)CC1	0	0	-44	-	0
O=C(Nc1ccc(Oc2cccnc2)cc1)c1ccc([N+](=O)[O-])cc1	0	0	0	0	0
CC1CCc2c(sc3nc(C4CC4)nc(N4CCN(C(=O)c5ccco5)CC4)c23)C1 (stereo unspecified)	0	0	0	100	0
Cc1ccc(F)c(S(=O)(=O)NC(=O)C2(C)CCN2C(=O)COc2ccc(Cl)cc2)c1 (stereo unspecified)	0	0	-	-	-
COCOCCn1cc(CN2CCS(=O)(=O)N(Cc3ccc(-c4ccc(Cl)c(Cl)c4)cc3)C(C(C)C)C2=O)nn1 (stereo unspecified)	0	0	-	-	0
CN(c1ccc(C(=O)Nc2cccnc2)cc1)S(=O)(=O)c1ccc(Cl)cc1	0	0	0	0	0
COc1ccc(OC)c(NS(=O)(=O)c2ccc3[nH]c(=O)[nH]c3c2)c1	0	0	-	-	0
CCOC1OC(=O)C(Cl)=C1Nc1ccc(C)cc1C (stereo unspecified)	0	0	0	0	0
O=C(Nc1ccccc1F)c1csc(COCCO)n1	0	0	-	-	-
O=C(NC(=S)Nc1ccc(F)c(Cl)c1)C1CC1	0	0	0	0	0
COc1cccc(CN(C)C(=O)CN2C(=O)NC(c3ccccc3)(c3ccccc3)C2=O)c1	0	0	-48	-	0
N#CC1(NC(=O)CSc2nncn2-c2ccccc2F)CCCC1	0	0	0	-	0
O=C(Nc1ccc(F)cc1)c1ccc2c(=O)n3c(nc2c1)CCCCC3	0	0	0	25	0
CC1=C(c2ccccc2)CCC1=O	0	0	0	0	0
CC1(C(=O)NCc2cccc3ccccc23)CCN1C(=O)Cc1ccc(-c2ccccc2)cc1 (stereo unspecified)	0	0	-	-	-
O=C1ON=C(c2ccccc2)/C1=C/c1ccc(-c2ccccc2[N+](=O)[O-])o1	0	0	-6.2	25	0
CCOCCCNC(=O)/C(C#N)=C/c1ccc([N+](=O)[O-])o1	0	29	0	0	0
CN(c1ccccc1)S(=O)(=O)c1cccc(NC(=O)CSc2nncs2)c1	0	0	0	0	0
O=C(Cc1ccccc1Cl)Nc1cccc(S(=O)(=O)N2CCCCCC2)c1	0	0	0	-	0
CC1Cc2ccccc2N1C(=O)COC(=O)c1ccc([N+](=O)[O-])o1 (stereo unspecified)	0	0	0	-	0
O=c1c2ccccc2nc(COc2ccccc2)n1/N=C/c1cn[nH]c1-c1ccccc1	0	0	-6.5	0	0
